Only some compounds are listed: those with a hit (about 1.9% of all), similar ones and a draw of the others.
sdo1 growth: compounds rescuing growth of sdo1-depleted yeast, bone marrow failure model. S. cerevisiae sdo1-depleted JHY4D growth rescue, OD600 30 h; active compounds read high; pdr5 snq2 efflux-pump mutant strain. actives 0.21% (n = 140,000). z-score at 10 µM;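 active = z-score above 3 at both the 24 hr and the 30 hr optical density reads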
Measles CPE: protection of cells from measles virus; Measles virus-infected cells, CPE protection, absorbance; protection (pct of control), % at 4 µM; actives 1.5% (n = 140,000); AID 841; in the data active = protection mostly above about 24%, no sharp cut-off; inactive = mostly below about 26%
sEH inhibitor: inhibitors of human soluble epoxide hydrolase; actives 0.34% (n = 91,000); recombinant human sEH enzymatic activity assay; P34913; inhibition, % at 2 µM; AID 707; in the data active = inhibition above about 80%
Target sequence (P34913 whole entry, looked up): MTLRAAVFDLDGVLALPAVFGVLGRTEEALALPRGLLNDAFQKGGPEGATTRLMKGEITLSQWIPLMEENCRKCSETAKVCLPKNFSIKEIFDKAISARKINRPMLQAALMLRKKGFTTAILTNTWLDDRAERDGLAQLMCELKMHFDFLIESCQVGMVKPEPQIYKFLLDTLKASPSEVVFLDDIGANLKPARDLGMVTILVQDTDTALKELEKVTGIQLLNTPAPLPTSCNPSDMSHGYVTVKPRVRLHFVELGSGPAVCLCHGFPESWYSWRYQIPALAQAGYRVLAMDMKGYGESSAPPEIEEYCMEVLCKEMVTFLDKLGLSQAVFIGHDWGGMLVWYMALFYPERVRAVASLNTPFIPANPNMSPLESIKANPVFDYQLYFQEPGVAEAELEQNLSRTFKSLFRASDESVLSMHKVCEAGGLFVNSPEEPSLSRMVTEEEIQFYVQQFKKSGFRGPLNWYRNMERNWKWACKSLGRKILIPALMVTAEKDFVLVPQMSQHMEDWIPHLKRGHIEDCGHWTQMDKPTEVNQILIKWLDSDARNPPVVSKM
sEH act: soluble epoxide hydrolase (human) activation. activation, % at 2 µM. AID 717. P34913. actives 0.04% (n = 91,000). purified human sEH enzymatic activity, activator screen; in the data active = activation above about 37%
Hits are given with their value; i = inactive; nt = no result shown.

SMILES	sdo1 growth	Measles CPE	sEH inhibitor	sEH act
C=CCOc1c(CNn2nnnc2N)cccc1OC	i	42.4	i	i
Nc1nnnn1/N=C/c1ccc(O)cc1	i	49.8	i	i
Cc1ccc(C)c(OCC(=O)N/N=C/c2ccsc2)c1	i	i	i	i
Cc1ccc(-c2[nH]ncc2/C=C(\C#N)C(=O)NC2CCCCC2)cc1	i	70.1	i	i
CCCC(=O)Nc1ccc(C#Cc2ccccc2)cc1	i	i	i	i
CC(=O)c1cccc(NC(=O)NC2CCCCC2)c1	i	i	i	i
CCOC(=O)CCc1c(C)nc(SCC(=O)O)c(C#N)c1C	i	32	i	i
Cn1c(-c2ccccc2)cnc1SCC(=O)N1CCCc2ccccc21	i	i	nt	nt
C=C(C)C1CC=C(C)/C(=N/NC(=O)COc2ccc(C)cc2)C1 (configuration not stated)	i	i	i	i
CC(=O)N(c1c(C)n(C)n(-c2ccccc2)c1=O)C1(C(=O)NC2CCCCC2)CCCCC1	i	i	i	i
CN(C)S(=O)(=O)c1ccc(NC(=O)N2CCN(c3ccccc3)CC2)cc1	i	40	i	i
COC(=O)C1(C)Nc2ccccc2C(=O)N1c1ccccc1C (configuration not stated)	i	41	i	i
COc1cccc(-c2cc(C(=O)NCCN3CCOCC3)no2)c1	i	i	i	i
COc1cc(CNCc2ccccn2)ccc1OCc1ccc(Cl)cc1	i	i	nt	nt
CCOC(=O)N1CCN(c2c(N3CCN(c4ccc(OC)cc4)CC3)c(=O)c2=O)CC1	i	i	i	i
Cn1c(=O)c2c(-c3ccccc3)n(Cc3ccccn3)cc2n(C)c1=O	i	i	i	i
CCCCOC(=O)C1=C(C)Nc2nnnn2C1c1ccc(OC)c(OC)c1OC (configuration not stated)	i	46	nt	nt
COc1c([N+](=O)[O-])c(=O)oc2ccccc12	i	i	nt	nt
COc1ccc(OC)c(Nc2cc(C)nc3ccccc23)c1	i	i	i	i
Cc1ccc(-n2c(SCC(N)=O)nnc2-c2cccnc2)c(C)c1	i	i	i	i
COCCN1Cc2cccc(C(=O)Nc3cccc(OC)c3)c2C1=O	i	i	i	i
Cc1ccc(S(=O)(=O)N(C)C)cc1NC(=S)NC(=O)C12CC3CC(CC(C3)C1)C2	i	i	nt	nt
CCOC(=O)/C=C/C(=O)OCC(=O)Nc1ccc(OC)c(Cl)c1	i	i	nt	nt
O=C1OCC/C1=C\c1ccccc1	i	i	nt	nt
CCOC(=O)C1=C(NC(=S)NC(=O)c2ccccc2)c2ccccc2CC1C(C)C (configuration not stated)	i	50	i	i
SMILES	sdo1 growth	Measles CPE	sEH inhibitor	sEH act
Cn1c(=O)c2cc(S(=O)(=O)NCCC(=O)NC3CCCCCC3)ccc2n(C)c1=O	i	i	i	i
CCC(c1nnc(SCC(=O)N2CC3(C)CC2CC(C)(C)C3)o1)N(C)C (configuration not stated)	i	48	i	i
CC(C)CC(=O)Nc1ccc(C(=O)Cn2nc(C(=O)O)c3ccccc3c2=O)cc1	i	31	i	i
CCOc1nc(NC2CCCCC2)nc(NC(C)(C)C)n1	i	61	i	i
O=C(CN1CCOCC1)Nc1ncc(Cc2cccc(Cl)c2)s1	i	i	nt	nt
CCOc1ccc(-n2nnnc2-c2nc3ccccc3s2)cc1	i	26	nt	nt
COc1cccc(NCc2ccc([N+](=O)[O-])s2)c1	i	48	nt	nt
CCCNC(=O)Cn1cnc2sc(C(=O)NCCN(CC)CC)c(C)c2c1=O	i	37	i	i
Cc1ccc(C(=O)N/C(=C\c2cccs2)C(=O)NCCc2c[nH]c3ccccc23)cc1C	i	i	i	i
O=C(COC(=O)c1ccccc1Cl)NC(=O)NCc1ccccc1	i	68	nt	nt
CCOC(=O)C1CCN(c2c(NCc3ccc(C(=O)NC4CCCC4)cc3)c(=O)c2=O)CC1	i	i	i	i
CC1(C)CC(=O)c2cnc(NC(=O)CSc3nc4ccccc4o3)nc2C1	i	17	i	i
C/C(CC(=O)Nc1ccccn1)=N\NC(=O)c1ccccc1	i	i	nt	nt
O=C(NCc1ccccn1)c1cc(-c2ccc(-c3ccccc3)cc2)nc2ccccc12	i	50	nt	nt
Cc1nc2ccccc2c(=O)n1/N=C/c1ccc(O)cc1	i	i	i	i
Cc1ccccc1NC(=O)Cc1nc(CCl)cs1	i	42	nt	nt
O=C1C=C(NCc2ccco2)CCC1	i	i	i	i
C#CCOCCOCCOCCNc1nc(N2CCN(C(=O)[C@H](C(C)C)n3cc(CCO)nn3)CC2)nc(N2CCN(C(=O)[C@H]([C@@H](C)CC)n3cc(CCCCN)nn3)CC2)n1	i	i	nt	nt
Cc1cc(C)nc(Nc2n[nH]c(-c3ccc(N)cc3)n2)n1	i	26	i	i
CC(C)OC(=O)CSc1nnc(-c2ccc(O)cc2)n1Cc1ccccc1	i	i	i	i
CCOC(=O)Nc1ccc(Oc2ccccc2)cc1	i	i	i	i
CC(C)[C@H](NC(=O)NC1CCCc2ccccc21)C(=O)O (some centres not stated)	i	20	i	i
O=C(Oc1ccc2ccccc2c1Cl)N1CCCCCC1	i	30	nt	nt
CCc1cc(-c2n[nH]c(=S)n2N)n(C)n1	i	i	i	i
CCCCOc1ccc(C(=O)N/C(=C/C=C/c2ccccc2)C(=O)NCCO)cc1	i	i	nt	nt
SMILES	sdo1 growth	Measles CPE	sEH inhibitor	sEH act
Oc1c(CN2CCCCC2)cc(COCc2ccccc2)c2cccnc12	i	i	i	i
CC(=O)Nc1ccc(S(=O)(=O)N(C)c2ccc(O)cc2)cc1	i	44	i	i
Cn1cc(C(=O)C(F)(F)F)c2ccccc21	i	53	i	i
Cc1cc(F)ccc1NCC(=O)Nc1ccccc1Br	i	50	nt	nt
O=S(=O)(c1ccc(Cl)s1)N1CCc2ccccc2C1	i	i	nt	nt
O=C(Nc1ccc(F)cc1Cl)c1ccc2c(=O)n3c(nc2c1)CCCCC3	i	i	i	i
N#C/C(=C/c1cc(Br)cs1)C(=O)NCC1CCCO1 (configuration not stated)	i	37	i	i
CCN1C(=O)CC(N2CCC(Nc3ccc(F)cc3)CC2)C1=O (configuration not stated)	i	i	i	i
O=C(CSc1nnc(-c2ccco2)o1)c1ccc(F)c(F)c1	i	i	i	i
COC(=O)CNC(=O)c1c(-c2c(Cl)cccc2Cl)noc1C	i	41.4	i	i
CC1=C(C(=O)Nc2ccccc2)C(c2ccncc2)C(C#N)=C(SCC(=O)NC2CC2)N1 (configuration not stated)	i	34	nt	nt
O=C(O)c1cc([N+](=O)[O-])ccc1N1CCCCC1	i	21	nt	nt
O=C(CSc1nc2ccccc2o1)Nc1ccc(N2CCOCC2)cc1	i	i	i	i
NNC(=O)c1cc2c(s1)CCCCCC2	i	i	i	i
COC(=O)[C@H](C)NC(=O)NC1CCCc2ccccc21 (some centres not stated)	i	56	i	i
NS(=O)(=O)c1cccc(NC(=S)NC(=O)C23CC4CC(CC(C4)C2)C3)c1	i	44.3	nt	nt

Source: PubChem BioAssay (several laboratories)
